Assay [1] addresses T1, Mitogen-activated protein kinase 12 (Homo sapiens) (UniProt P53778).
T1 sequence (whole entry): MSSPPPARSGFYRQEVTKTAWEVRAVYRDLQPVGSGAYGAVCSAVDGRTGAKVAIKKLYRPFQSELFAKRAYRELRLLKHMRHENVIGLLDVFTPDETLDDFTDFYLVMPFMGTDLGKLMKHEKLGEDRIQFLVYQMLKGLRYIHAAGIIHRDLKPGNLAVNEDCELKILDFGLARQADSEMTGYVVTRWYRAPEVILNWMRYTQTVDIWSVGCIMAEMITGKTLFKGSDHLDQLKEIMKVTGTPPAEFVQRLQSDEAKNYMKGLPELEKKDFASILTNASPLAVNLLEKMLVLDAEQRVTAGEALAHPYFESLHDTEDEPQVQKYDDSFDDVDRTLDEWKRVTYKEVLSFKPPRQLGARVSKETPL
The following applies: at 1 µM.

Assay [2] deals with T1, Mitogen-activated protein kinase 12 (Homo sapiens). Conditions: at 10 µM.
In assay [3] the target is T2, Serine/threonine-protein kinase Sgk3 (Homo sapiens) (UniProt Q96BR1).
T2 sequence (whole entry): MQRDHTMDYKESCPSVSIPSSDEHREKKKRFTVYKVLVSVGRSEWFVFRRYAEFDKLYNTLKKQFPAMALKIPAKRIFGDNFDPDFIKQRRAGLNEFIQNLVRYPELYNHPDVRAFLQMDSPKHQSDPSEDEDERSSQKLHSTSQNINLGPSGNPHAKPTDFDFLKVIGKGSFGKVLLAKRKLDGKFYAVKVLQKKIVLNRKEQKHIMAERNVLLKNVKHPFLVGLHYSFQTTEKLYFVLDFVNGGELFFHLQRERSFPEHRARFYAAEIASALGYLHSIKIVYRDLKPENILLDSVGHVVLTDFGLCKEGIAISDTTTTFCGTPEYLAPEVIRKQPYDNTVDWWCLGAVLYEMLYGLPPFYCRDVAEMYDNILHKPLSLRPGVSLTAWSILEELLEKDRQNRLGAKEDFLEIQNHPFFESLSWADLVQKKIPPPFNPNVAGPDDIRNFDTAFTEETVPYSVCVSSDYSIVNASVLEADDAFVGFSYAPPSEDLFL
Conditions: at 1 µM.

For assay [4], the target named is T3, Serine/threonine-protein kinase Sgk1 (Homo sapiens) (UniProt O00141).
T3 sequence (whole entry): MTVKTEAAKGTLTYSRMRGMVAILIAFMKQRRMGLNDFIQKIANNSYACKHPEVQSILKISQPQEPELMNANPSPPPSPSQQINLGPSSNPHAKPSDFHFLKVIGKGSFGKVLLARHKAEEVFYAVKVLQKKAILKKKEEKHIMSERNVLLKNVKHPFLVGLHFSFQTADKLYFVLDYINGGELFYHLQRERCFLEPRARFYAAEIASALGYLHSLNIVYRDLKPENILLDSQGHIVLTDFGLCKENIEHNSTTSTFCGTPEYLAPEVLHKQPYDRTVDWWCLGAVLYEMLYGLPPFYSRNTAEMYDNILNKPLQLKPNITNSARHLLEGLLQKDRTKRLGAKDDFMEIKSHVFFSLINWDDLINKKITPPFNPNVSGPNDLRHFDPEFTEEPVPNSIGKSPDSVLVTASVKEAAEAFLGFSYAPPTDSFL
Conditions: at 10 µM.

The target of assay [5] is T4, Serine/threonine-protein kinase Sgk2 (Homo sapiens) (UniProt Q9HBY8).
T4 sequence (whole entry): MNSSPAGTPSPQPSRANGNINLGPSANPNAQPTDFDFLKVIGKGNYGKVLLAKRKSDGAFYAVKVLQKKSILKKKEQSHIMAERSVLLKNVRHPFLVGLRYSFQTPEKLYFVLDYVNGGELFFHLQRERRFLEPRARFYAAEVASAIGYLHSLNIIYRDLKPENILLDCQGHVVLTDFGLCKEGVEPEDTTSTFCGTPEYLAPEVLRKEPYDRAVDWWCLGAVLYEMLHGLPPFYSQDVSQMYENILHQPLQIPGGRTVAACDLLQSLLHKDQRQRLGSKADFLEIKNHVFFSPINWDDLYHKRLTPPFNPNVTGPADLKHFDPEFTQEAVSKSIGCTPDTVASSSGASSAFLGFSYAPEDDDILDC
Conditions: at 1 µM.

Assay [6] addresses T4, Serine/threonine-protein kinase Sgk2 (Homo sapiens). The following applies: at 10 µM.
Assay [7] concerns the target T2, Serine/threonine-protein kinase Sgk3 (Homo sapiens). The following applies: at 10 µM.
For assay [8], the target named is Serine/threonine-protein kinase SIK1 (Homo sapiens) (UniProt P57059). Conditions: at 1 µM.
Serine/threonine-protein kinase SIK1 (Homo sapiens), sequence (P57059 whole entry): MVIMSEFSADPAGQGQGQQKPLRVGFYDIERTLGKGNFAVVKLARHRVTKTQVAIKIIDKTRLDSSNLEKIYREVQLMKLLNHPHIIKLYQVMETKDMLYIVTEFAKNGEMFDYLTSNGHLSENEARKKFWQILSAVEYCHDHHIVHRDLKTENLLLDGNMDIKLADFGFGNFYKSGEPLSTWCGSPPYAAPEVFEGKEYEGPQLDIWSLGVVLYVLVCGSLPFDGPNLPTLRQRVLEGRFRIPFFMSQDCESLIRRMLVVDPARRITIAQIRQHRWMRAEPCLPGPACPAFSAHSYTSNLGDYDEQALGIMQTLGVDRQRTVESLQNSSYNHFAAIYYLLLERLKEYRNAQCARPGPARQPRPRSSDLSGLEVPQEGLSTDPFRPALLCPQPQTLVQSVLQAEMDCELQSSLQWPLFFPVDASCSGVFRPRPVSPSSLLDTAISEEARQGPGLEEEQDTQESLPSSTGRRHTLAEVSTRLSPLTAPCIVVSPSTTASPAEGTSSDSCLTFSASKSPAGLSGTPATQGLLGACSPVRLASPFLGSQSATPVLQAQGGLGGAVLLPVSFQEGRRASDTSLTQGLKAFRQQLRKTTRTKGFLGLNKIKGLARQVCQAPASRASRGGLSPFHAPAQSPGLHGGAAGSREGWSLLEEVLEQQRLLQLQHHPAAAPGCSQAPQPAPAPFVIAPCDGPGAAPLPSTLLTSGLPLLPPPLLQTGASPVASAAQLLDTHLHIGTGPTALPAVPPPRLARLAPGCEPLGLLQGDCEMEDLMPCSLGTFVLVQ
Assay [9] deals with SRSF protein kinase 1 (Homo sapiens) (UniProt Q96SB4). Conditions: at 10 µM.
SRSF protein kinase 1 (Homo sapiens), sequence (Q96SB4 whole entry): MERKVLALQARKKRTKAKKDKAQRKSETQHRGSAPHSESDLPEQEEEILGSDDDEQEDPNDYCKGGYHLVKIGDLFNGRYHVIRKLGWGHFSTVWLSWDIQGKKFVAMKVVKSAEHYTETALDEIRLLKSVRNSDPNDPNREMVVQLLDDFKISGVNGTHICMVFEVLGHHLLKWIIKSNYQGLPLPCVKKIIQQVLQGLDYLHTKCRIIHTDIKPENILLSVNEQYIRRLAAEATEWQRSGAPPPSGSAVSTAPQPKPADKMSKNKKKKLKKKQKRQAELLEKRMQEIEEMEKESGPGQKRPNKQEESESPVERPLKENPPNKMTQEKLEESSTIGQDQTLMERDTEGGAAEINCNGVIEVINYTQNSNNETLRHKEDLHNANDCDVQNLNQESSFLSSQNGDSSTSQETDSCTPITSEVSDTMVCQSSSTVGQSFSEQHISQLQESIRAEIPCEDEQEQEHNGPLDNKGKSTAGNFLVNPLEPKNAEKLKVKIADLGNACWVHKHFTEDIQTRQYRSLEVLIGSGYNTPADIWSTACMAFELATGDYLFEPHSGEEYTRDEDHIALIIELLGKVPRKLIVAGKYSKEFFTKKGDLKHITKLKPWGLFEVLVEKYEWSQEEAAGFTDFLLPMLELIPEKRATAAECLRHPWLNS
The target in assay [10] is SRSF protein kinase 2 (Homo sapiens) (UniProt P78362). Conditions: at 1 µM.
SRSF protein kinase 2 (Homo sapiens), sequence (P78362 whole entry, looked up): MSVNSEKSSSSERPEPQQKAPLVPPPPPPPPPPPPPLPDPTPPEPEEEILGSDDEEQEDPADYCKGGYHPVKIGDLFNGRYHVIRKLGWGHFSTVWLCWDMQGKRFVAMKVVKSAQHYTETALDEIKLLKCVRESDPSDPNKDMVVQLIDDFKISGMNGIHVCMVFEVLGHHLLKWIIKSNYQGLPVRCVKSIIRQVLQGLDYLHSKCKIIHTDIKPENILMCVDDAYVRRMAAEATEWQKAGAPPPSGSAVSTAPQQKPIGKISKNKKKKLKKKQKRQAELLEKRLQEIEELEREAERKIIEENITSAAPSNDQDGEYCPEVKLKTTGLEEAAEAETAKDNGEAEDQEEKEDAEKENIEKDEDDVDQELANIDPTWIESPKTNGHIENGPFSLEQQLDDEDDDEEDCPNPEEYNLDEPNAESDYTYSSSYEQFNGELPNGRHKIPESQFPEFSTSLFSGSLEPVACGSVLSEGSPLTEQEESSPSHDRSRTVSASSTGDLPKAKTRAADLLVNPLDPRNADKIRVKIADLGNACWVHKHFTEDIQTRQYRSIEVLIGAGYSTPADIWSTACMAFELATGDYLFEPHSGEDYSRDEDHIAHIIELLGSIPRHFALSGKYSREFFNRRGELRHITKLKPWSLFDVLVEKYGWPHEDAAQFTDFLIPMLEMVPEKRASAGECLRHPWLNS
For assay [11] the target is unchanged. Conditions: at 10 µM.
The target in assay [12] is Serine/threonine-protein kinase SIK1 (Homo sapiens) (UniProt P57059). The following applies: at 10 µM.

For the compound `Nc1n[nH]c2nnc(-c3c(-c4ccccc4)nn4ccccc34)cc12`, the figures for the residual activity in [1], in assay [2] and in assay [3] were 91%, 69% and 106%, respectively.

In the case of `Cc1cncc2cccc(S(=O)(=O)N3CCCN(C(=O)CN)C[C@H]3C)c12`, the residual activity in [3] came out at 93%.

As for `Nc1nc(Nc2ccc(S(N)(=O)=O)cc2)nn1C(=O)c1c(F)cccc1F`, the residual activity in assay [2] stood at 67%; in assay [3], 106%.

As for `c1ccc(-c2n[nH]c3c2oc2ccccc23)cc1`, the residual activity in [3] was 94%.

On to `COc1ccc2c(c[n+](C)c3c4cc5c(cc4ccc23)OCO5)c1OC`, for which the residual activity in assay [2] is 94%; in [4], 85%; in [5], 130%; in assay [6], 65%; in [7] it was 79%; in assay [8] it was 92%. Also, the residual activity came to 98% in assay [9], 96% in assay [10] and 96% in assay [11].

As to `O=C1Nc2ccc(Cl)cc2/C1=C/c1cc(Cl)c(O)c(Cl)c1`, the residual activity in assay [3] was determined as 95%.

Take `CCN(CC)CCCCN1c2ccccc2Oc2ccc(Cl)cc21`: the residual activity in assay [1] came to 131%; in [2], 100%; in assay [3], 107%.

As to `Cc1cc(Nc2nc(-c3ccccc3)nc3ccccc23)n[nH]1`, the residual activity came out at 103% in assay [1] and 107% in assay [3].

Take `N#CC(C#N)=C(N)/C(C#N)=C/c1ccc(O)cc1`: the residual activity in assay [2] was found to be 92%.

As to `O=C(c1cc2cc(O)ccc2[nH]1)c1cc2cc(O)ccc2[nH]1`, the residual activity in [3] worked out at 81%.

In the case of `COc1cccc(-c2cc(=O)c3ccccc3o2)c1N`, the residual activity was 102% in [1], 96% in [2] and 104% in assay [3].

Turning to `O=C(Nc1nc2ccccc2n1CCN1CCOCC1)c1cccc([N+](=O)[O-])c1`, in [3], the residual activity was 108%.

For `Oc1cccc(-c2nc(N3CCOCC3)c3oc4ncccc4c3n2)c1`, the residual activity in assay [2] is 86%.

As to `CCN1/C(=C/C(C)=O)Sc2ccc(OC)cc21`, the residual activity in [3] amounted to 100%.

`CC(C)[C@H](CO)Nc1nc(Nc2cc(N)cc(Cl)c2)c2ncn(C(C)C)c2n1`: in assay [3], the residual activity worked out at 98%.

With `CCCCc1c(-c2ccc(O)cc2)[nH]c2nccnc12`, the residual activity in assay [3] came out at 98%.

As to `c1cc(-c2cnn3cc(-c4ccc(OCCN5CCCCC5)cc4)cnc23)ccn1`, the residual activity in [4] was 66%; in assay [5] it was 81%; in [6], 48%; in assay [7], 78%; in assay [8], 43%; in assay [12] it was 9%.

The values are drawn from ChEMBL document CHEMBL2218924, “A broad activity screen in support of a chemogenomic map for kinase signalling research and drug discovery” (Biochem J, 2013).
